Source: PubChem BioAssay (NCI)
Compounds without any hit were thinned out: in the full panel of roughly 83,000, 20% have a hit.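 Note: values are percent growth. 100 is the growth of untreated cells, values between 100 and 0 indicate rising inhibition; between -100 and 0 indicates cell death.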 Unmarked numbers belong to inactive results. Activity calls are given as the source filed them. Rule for the calls: active = growth percent below 10; inactive = the rest.

How the values were obtained:
Test in all cases: NCI-60 one-dose screen, 48 h (100 = growth as untreated, 0 = no growth, -100 = all killed)
Conditions in all cases: 10 µM unless noted
NCI-H23 lung = tested on: NCI-H23 lung
NCI-H226 lung = tested on: NCI-H226 lung
NCI-H322M lung = tested on: NCI-H322M lung
HOP-62 NSCLC = tested on: HOP-62 NSCLC
NCI-H460 lung = tested on: NCI-H460 lung
HOP-92 NSCLC = tested on: HOP-92 NSCLC
NCI-H522 lung = tested on: NCI-H522 lung
A549/ATCC NSCLC = tested on: A549/ATCC NSCLC
786-0 renal = tested on: 786-0 renal
COLO 205 colon = tested on: COLO 205 colon
DU-145 prostate = tested on: DU-145 prostate
K-562 leukemia = tested on: K-562 leukemia
MALME-3M melanoma = tested on: MALME-3M melanoma
MDA-MB-231 breast = tested on: MDA-MB-231 breast
RXF 393 renal = tested on: RXF 393 renal
SF-268 CNS = tested on: SF-268 CNS
SF-295 CNS = tested on: SF-295 CNS
SF-539 CNS = tested on: SF-539 CNS
UACC-257 melanoma = tested on: UACC-257 melanoma
M14 melanoma = tested on: M14 melanoma

Row | SMILES | growth (NCI-H23 lung) | growth (NCI-H226 lung) | growth (NCI-H322M lung) | growth (HOP-62 NSCLC) | growth (NCI-H460 lung) | growth (HOP-92 NSCLC) | growth (NCI-H522 lung) | growth (A549/ATCC NSCLC) | growth (786-0 renal) | growth (COLO 205 colon) | growth (DU-145 prostate) | growth (K-562 leukemia) | growth (MALME-3M melanoma) | growth (MDA-MB-231 breast) | growth (RXF 393 renal) | growth (SF-268 CNS) | growth (SF-295 CNS) | growth (SF-539 CNS) | growth (UACC-257 melanoma) | growth (M14 melanoma)
1 | Cc1[nH]c(/C=C/C(=O)c2ccc(C(F)(F)F)c(F)c2)c(C)c1C(=O)NCC(C)C | 101% | 98.2% | 101% | 87.7% | 101% | 108% | 99.4% | 95.4% | 103% | 113% | 101% | 101% | 96.6% | 99.4% | 93.8% | 95.8% | 90.9% | 96% | 99.2% | 104%
2 | CCOC(=O)c1c(C)nc2c(c1N)CC(=O)N2Cc1cc(OC)c(OC)c(OC)c1 | 39.7% | 70.5% | 81.3% | 32.5% | 17.6% | 62.6% | 33.2% | 40.7% | 66.2% | 20.4% | 80.6% | 14.6% | 45% | 55.3% | 73.2% | 69.5% | 39.5% | 66.2% | 53% | 28.1%
3 | Clc1ccc(-c2cn3ccsc3n2)c(Cl)c1Cl | 89.8% | 84.6% | 118% | 84.9% | 105% | 58.8% | 81.3% | 97.5% | 103% | 94.9% | 76.2% | 73.1% | 117% | 76.1% | 95.2% | 102% | 91.8% | 88% | 87.7% | 98.7%
4 | O=C1NC(=C(Cl)Cl)/C(=N/S(=O)(=O)NCCc2c[nH]c3ccccc23)N1 | 97.4% | 86% | 27.7% | 56.9% | 66.8% | 39% | 17.2% | 99.3% | 66.5% | 110% | 92.3% | 55% | 70% | 44.8% | 81.9% | 21.4% | 98.7% | 25.1% | 73.9% | 83.8%
5 | CC1(C)CCC(S(=O)(=O)c2ccc3c(c2)/C(=N\O)c2cc(S(=O)(=O)N4CCN(c5ccc(F)cc5O)CC4)ccc2-3)CC1 | -76.8% (active) | -57% (active) | -46.9% (active) | -88.1% (active) | -78% (active) | -50.4% (active) | -82.6% (active) | -92.9% (active) | -89.9% (active) | -88.8% (active) | -46% (active) | -78.4% (active) | -70.5% (active) | -63.7% (active) | -90% (active) | -54.4% (active) | -57.1% (active) | -88.2% (active) | -80.6% (active) | -81.9% (active)
6 | C=CCn1c(SCC(=O)Nc2ccc(C(=O)/C=C/c3cc(OC)c(OC)c(OC)c3)cc2)nnc1-c1cc(-c2ccc(OC)cc2)nc2ccccc12 | 93.4% | 94% | 97.5% | 96.5% | 88.9% | 77.4% | 86.3% | 98.1% | 88.7% | 104% | 96.5% | 83.1% | 95.3% | 76.8% | 89.5% | 91.4% | 106% | 90.9% | 100% | 107%
7 | CCOC(=O)c1c(C)c2c(n1C)CSc1cc(S(=O)(=O)c3ccccc3)c(=O)[nH]c1-2 | 21.7% [100 µM] | 24.3% [100 µM] | 28.1% [100 µM] | 57.5% [100 µM] | 9.02% [100 µM] (active) | 8.76% [100 µM] (active) | 32% [100 µM] | 32.1% [100 µM] | 31.4% [100 µM] | -27.7% [100 µM] (active) | 25.8% [100 µM] | 31% [100 µM] | 73.2% [100 µM] | 31.1% [100 µM] | 44.3% [100 µM] | 40.5% [100 µM] | 27.2% [100 µM] | 28.9% [100 µM] | 41.9% [100 µM] | 23.7% [100 µM]
8 | Cc1cc(N2CCCCC2)nc(N2CCN(CC(=O)Nc3ccc4c(ccn4Cc4ccccc4)c3)CC2)n1 | 59.2% | 65.1% | 83% | 67.1% | 56.5% | 23.6% | 65.1% | 49.2% | 68.6% | 48.2% | 79.6% | 35.4% | 70.4% | 64.3% | 36.2% | 80.5% | 42.9% | 80.3% | 71% | 50.9%
